{
  "source": "the supplement of paper PMC10981050",
  "note": "Values joined by “and” are separate entries in the source; they are usually repeats but may differ in a detail not shown here. Equal values may be shown once. Where a name gives a salt, the structure may show the parent alone.",
  "data": [
    {"tested_on": "K562", "experiment": "cell viability relative to vehicle control; higher = less cytotoxic", "conditions": "10 µM; SRSF2 genotype: SRSF2 P95H/wt", "outline": "(§1)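 CRISPR-edited mutant clones and isogenic wild-type clones from four leukaemia lines were screened against Selleck bioactive, kinase and epigenetic probe libraries, with identity-inconsistent compounds excluded. Each compound was acoustically dispensed at a single 10 µM dose into 384-well plates holding 2000 cells in 50 µL medium per well. After 48 h the supernatant was removed and CellTiter-Glo luminescence was read. Viability was expressed as percent of the on-plate vehicle control and analysed in Genedata Screener.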", "values": [
      {"smiles": "CCn1cc(C(=O)O)c(=O)c2cc(F)c(N3CCNCC3)nc21", "note": "[Enoxacin (Penetrex)]", "cell viability": "111% and 106%"},
      {"smiles": "COc1ccc(S(=O)(=O)N(C(C)=O)c2ccccc2/C=C/c2cc[n+]([O-])cc2)cc1", "cell viability": "19.2% and 41.4%"},
      {"smiles": "Cc1cncc(CN2CCC(=C3c4ccc(Cl)cc4CCc4cccnc43)CC2)c1", "note": "[Rupatadine Fumarate]", "cell viability": "77% and 89.3%"},
      {"smiles": "C/C(=C\\C(=O)OCCCCCCCCC(=O)O)C[C@@H]1OC[C@H](C[C@@H]2O[C@H]2[C@@H](C)[C@H](C)O)[C@@H](O)[C@H]1O", "note": "[Mupirocin calcium]", "cell viability": "90.7% and 86.2%"},
      {"smiles": "O=C1[C@H](CC[C@H](O)c2ccc(F)cc2)[C@@H](c2ccc(O)cc2)N1c1ccc(F)cc1", "note": "[Ezetimibe (Zetia)]", "cell viability": "86.1% and 94.8%"},
      {"smiles": "Cc1cc(F)c(C(=O)Nc2cccc(-c3nncn3C(C)C)n2)cc1-n1cnc(C2CC2)c1", "note": "[Selonsertib (GS-4997)]", "cell viability": "78.6% and 86.2%"},
      {"smiles": "COc1cc(C(C)=O)ccc1O", "note": "[Apocynin (Acetovanillone)]", "cell viability": "103% and 104%"},
      {"smiles": "COc1cc2c(cc1OC)[C@@H](Cc1ccc(Oc3cc(C[C@@H]4c5cc(OC)c(OC)cc5CCN4C)ccc3O)cc1)N(C)CC2", "note": "[Dauricine]", "cell viability": "38% and 41.8%"},
      {"smiles": "c1ccc2c(CCNc3ccc(Nc4ccncc4)cc3)c[nH]c2c1", "cell viability": "28.3% and 44.5%"},
      {"smiles": "O=C(O)c1ccc(Br)c(O)c1", "note": "[4-Bromo-3-hydroxybenzoic acid]", "cell viability": "105% and 104%"},
      {"smiles": "CC(=O)NC[C@H]1CN(c2ccc(N3CCOCC3)c(F)c2)C(=O)O1", "note": "[Linezolid (Zyvox)]", "cell viability": "81.9% and 81.7%"},
      {"smiles": "C[C@H]1[C@H](C)CC[C@]2(C(=O)O)CC[C@]3(C)C(=CC[C@@H]4[C@@]5(C)CCC(=O)C(C)(C)[C@@H]5CC[C@]43C)[C@H]12", "note": "[Ursonic acid]", "cell viability": "37.2% and 50.8%"},
      {"smiles": "CN(C)C(=O)c1ccc(S(=O)(=O)c2ccc(NC(=O)C(C)(O)C(F)(F)F)c(Cl)c2)cc1", "note": "(stereo not drawn)", "cell viability": "75.7% and 74.8%"},
      {"smiles": "CC(=O)O[C@H]1CC(=O)OC(C)(C)[C@@H]2CC(=O)[C@]3(C)[C@H](CC[C@@]4(C)[C@@H](c5ccoc5)OC(=O)[C@H]5O[C@]543)[C@@]12C", "note": "[Nomilin]", "cell viability": "101% and 95.9%"},
      {"smiles": "CC(=O)N1CCC(Nc2cc(C(=O)NC[C@H](O)CN3CCc4ccccc4C3)ncn2)CC1", "cell viability": "91.8% and 96.6%"},
      {"smiles": "NCCCC[C@@H]1NC(=O)[C@@H](Cc2ccccc2)NC(=O)[C@H](CC(=O)O)NC(=O)CNC(=O)[C@H](CCCN=C(N)N)NC1=O", "note": "[Cyclo (-RGDfK)]", "cell viability": "98.8% and 104%"},
      {"smiles": "Cc1cc(Nc2ncc3c(n2)N(C)C(=O)N(c2cc(NC(=O)c4cccc(C(F)(F)F)c4)ccc2C)C3)n(C)n1", "note": "[Pluripotin (SC1)]", "cell viability": "35.1% and 35.2%"},
      {"smiles": "c1ccc(NCc2ccc(CNc3ccccn3)cc2)nc1", "cell viability": "91.8% and 94.5%"},
      {"smiles": "O=c1cc(-c2ccc(O)c(O)c2)oc2c([C@@H]3O[C@H](CO)[C@@H](O)[C@H](O)[C@H]3O)c(O)cc(O)c12", "note": "[Orientin]", "cell viability": "104% and 101%"},
      {"smiles": "OCC1OC(Oc2ccc(O)cc2)C(O)C(O)C1O", "note": "(stereo not drawn) [alpha-Arbutin]", "cell viability": "99.8% and 105%"},
      {"smiles": "CCCCCCCCCCCCCCCC(=O)OCC(O)C1OC(=O)C(O)=C1O", "note": "[L-Ascorbyl 6-palmitate]", "cell viability": "103% and 102%"},
      {"smiles": "COC(=O)[C@]12CCC(C)(C)C[C@H]1[C@H]1C(=O)C=C3[C@@]4(C)C=C(C#N)C(=O)C(C)(C)[C@@H]4CC[C@@]3(C)[C@]1(C)CC2", "note": "[Bardoxolone Methyl]", "cell viability": "2.03% and 0.75%"},
      {"smiles": "COC(=O)c1cc(O)c(O)c(O)c1", "note": "[Methyl gallate]", "cell viability": "103% and 104%"},
      {"smiles": "COc1ccccc1OCC(O)CO", "note": "(stereo not drawn) [Guaifenesin (Guaiphenesin)]", "cell viability": "106% and 104%"},
      {"smiles": "N#Cc1cccc(-c2c[nH]c3ncnc(N4CCOCC4)c23)c1", "cell viability": "102% and 106%"},
      {"smiles": "c1cncc(-c2cn[nH]n2)c1", "cell viability": "78.5% and 56.7%"},
      {"smiles": "C1=Cc2ccccc2Nc2ccccc21", "note": "[Iminostilbene]", "cell viability": "101% and 95.4%"},
      {"smiles": "COc1ccc(-c2oc3c(CC=C(C)C)c(O)cc(O)c3c(=O)c2O[C@@H]2O[C@@H](C)[C@H](O)[C@@H](O)[C@H]2O)cc1", "note": "[Baohuoside I]", "cell viability": "101% and 98.2%"}
    ]},
    {"tested_on": "K562", "experiment": "cell viability relative to vehicle control; higher = less cytotoxic", "conditions": "10 µM; SRSF2 genotype: SRSF2 wt/wt", "outline": "as §1", "units": {"cell viability": "%"}, "values": [
      {"smiles": "CCN(CCCc1ccccc1)CCCc1ccccc1", "note": "[Alverine Citrate]", "cell viability": 80.6},
      {"smiles": "CC(=O)OCC(=O)[C@@]12N=C(C)O[C@@H]1C[C@H]1[C@@H]3CCC4=CC(=O)C=C[C@]4(C)[C@H]3[C@@H](O)C[C@@]12C", "note": "[Deflazacort (Calcort)]", "cell viability": 103},
      {"smiles": "CS(=O)(=O)Nc1ccc([N+](=O)[O-])cc1OC1CCCCC1", "cell viability": 97},
      {"smiles": "O=C(/C=C/c1ccc(O)c(O)c1)O[C@@H]1C[C@](O)(C(=O)O)C[C@@H](O)[C@H]1O", "note": "[Chlorogenic acid]", "cell viability": 99.4},
      {"smiles": "Nc1ncnc2c1ncn2C1OC(COP(=O)(O)OP(=O)(O)O)C(O)C1O", "note": "(stereo not drawn)", "cell viability": 107},
      {"smiles": "C[C@@H]1Cc2c([nH]c3ccccc23)[C@@H](c2c(F)cc(/C=C/C(=O)O)cc2F)N1CC(C)(C)F", "cell viability": 108},
      {"smiles": "O=C(c1ccccc1)c1ccc2nc(NC(=O)c3csc(C4CCN(c5ncnc6ccsc56)CC4)n3)[nH]c2c1", "cell viability": 39.3},
      {"smiles": "CC(C)NCC(O)c1ccc(O)c(O)c1", "note": "(stereo not drawn) [Isoprenaline hydrochloride]", "cell viability": 96.9},
      {"smiles": "O=C(Nc1ccc(Br)cc1)c1c(O)cccc1O", "note": "[Resorantel]", "cell viability": 19.6},
      {"smiles": "Nc1ccn([C@@H]2O[C@H](CO)[C@@H](O)[C@H]2O)c(=O)n1", "note": "[Cytidine]", "cell viability": 84.4},
      {"smiles": "O=C1[C@H]2CCCC[C@H]2C(=O)N1CCCCN1CCN(c2nsc3ccccc23)CC1", "note": "[Perospirone hydrochloride]", "cell viability": 73.6},
      {"smiles": "COc1cc(C(=O)NS(=O)(=O)c2ccccc2C)ccc1Cc1cn(C)c2ccc(NC(=O)OC3CCCC3)cc12", "note": "[Zafirlukast (Accolate)]", "cell viability": 92.8},
      {"smiles": "CCn1cc(C(=O)O)c(=O)c2cc(F)c(N3CCNCC3)nc21", "note": "[Enoxacin (Penetrex)]", "cell viability": 108},
      {"smiles": "COc1ccc(S(=O)(=O)N(C(C)=O)c2ccccc2/C=C/c2cc[n+]([O-])cc2)cc1", "cell viability": 38.4},
      {"smiles": "Cc1cncc(CN2CCC(=C3c4ccc(Cl)cc4CCc4cccnc43)CC2)c1", "note": "[Rupatadine Fumarate]", "cell viability": 76.5},
      {"smiles": "C/C(=C\\C(=O)OCCCCCCCCC(=O)O)C[C@@H]1OC[C@H](C[C@@H]2O[C@H]2[C@@H](C)[C@H](C)O)[C@@H](O)[C@H]1O", "note": "[Mupirocin calcium]", "cell viability": 87.5},
      {"smiles": "O=C1[C@H](CC[C@H](O)c2ccc(F)cc2)[C@@H](c2ccc(O)cc2)N1c1ccc(F)cc1", "note": "[Ezetimibe (Zetia)]", "cell viability": 102},
      {"smiles": "Cc1cc(F)c(C(=O)Nc2cccc(-c3nncn3C(C)C)n2)cc1-n1cnc(C2CC2)c1", "note": "[Selonsertib (GS-4997)]", "cell viability": 82},
      {"smiles": "COc1cc(C(C)=O)ccc1O", "note": "[Apocynin (Acetovanillone)]", "cell viability": 105},
      {"smiles": "COc1cc2c(cc1OC)[C@@H](Cc1ccc(Oc3cc(C[C@@H]4c5cc(OC)c(OC)cc5CCN4C)ccc3O)cc1)N(C)CC2", "note": "[Dauricine]", "cell viability": 18.5},
      {"smiles": "c1ccc2c(CCNc3ccc(Nc4ccncc4)cc3)c[nH]c2c1", "cell viability": 46},
      {"smiles": "O=C(O)c1ccc(Br)c(O)c1", "note": "[4-Bromo-3-hydroxybenzoic acid]", "cell viability": 104},
      {"smiles": "CC(=O)NC[C@H]1CN(c2ccc(N3CCOCC3)c(F)c2)C(=O)O1", "note": "[Linezolid (Zyvox)]", "cell viability": 84.3},
      {"smiles": "C[C@H]1[C@H](C)CC[C@]2(C(=O)O)CC[C@]3(C)C(=CC[C@@H]4[C@@]5(C)CCC(=O)C(C)(C)[C@@H]5CC[C@]43C)[C@H]12", "note": "[Ursonic acid]", "cell viability": 55.8},
      {"smiles": "CN(C)C(=O)c1ccc(S(=O)(=O)c2ccc(NC(=O)C(C)(O)C(F)(F)F)c(Cl)c2)cc1", "note": "(stereo not drawn)", "cell viability": 74.2},
      {"smiles": "CC(=O)O[C@H]1CC(=O)OC(C)(C)[C@@H]2CC(=O)[C@]3(C)[C@H](CC[C@@]4(C)[C@@H](c5ccoc5)OC(=O)[C@H]5O[C@]543)[C@@]12C", "note": "[Nomilin]", "cell viability": 97.8},
      {"smiles": "CC(=O)N1CCC(Nc2cc(C(=O)NC[C@H](O)CN3CCc4ccccc4C3)ncn2)CC1", "cell viability": 90.9},
      {"smiles": "NCCCC[C@@H]1NC(=O)[C@@H](Cc2ccccc2)NC(=O)[C@H](CC(=O)O)NC(=O)CNC(=O)[C@H](CCCN=C(N)N)NC1=O", "note": "[Cyclo (-RGDfK)]", "cell viability": 103},
      {"smiles": "Cc1cc(Nc2ncc3c(n2)N(C)C(=O)N(c2cc(NC(=O)c4cccc(C(F)(F)F)c4)ccc2C)C3)n(C)n1", "note": "[Pluripotin (SC1)]", "cell viability": 30.4},
      {"smiles": "c1ccc(NCc2ccc(CNc3ccccn3)cc2)nc1", "cell viability": 85},
      {"smiles": "O=c1cc(-c2ccc(O)c(O)c2)oc2c([C@@H]3O[C@H](CO)[C@@H](O)[C@H](O)[C@H]3O)c(O)cc(O)c12", "note": "[Orientin]", "cell viability": 101},
      {"smiles": "OCC1OC(Oc2ccc(O)cc2)C(O)C(O)C1O", "note": "(stereo not drawn) [alpha-Arbutin]", "cell viability": 98.6},
      {"smiles": "CCCCCCCCCCCCCCCC(=O)OCC(O)C1OC(=O)C(O)=C1O", "note": "[L-Ascorbyl 6-palmitate]", "cell viability": 98.7},
      {"smiles": "COC(=O)[C@]12CCC(C)(C)C[C@H]1[C@H]1C(=O)C=C3[C@@]4(C)C=C(C#N)C(=O)C(C)(C)[C@@H]4CC[C@@]3(C)[C@]1(C)CC2", "note": "[Bardoxolone Methyl]", "cell viability": 1.02},
      {"smiles": "COC(=O)c1cc(O)c(O)c(O)c1", "note": "[Methyl gallate]", "cell viability": 96.7},
      {"smiles": "COc1ccccc1OCC(O)CO", "note": "(stereo not drawn) [Guaifenesin (Guaiphenesin)]", "cell viability": 107},
      {"smiles": "N#Cc1cccc(-c2c[nH]c3ncnc(N4CCOCC4)c23)c1", "cell viability": 102},
      {"smiles": "c1cncc(-c2cn[nH]n2)c1", "cell viability": 64.2},
      {"smiles": "C1=Cc2ccccc2Nc2ccccc21", "note": "[Iminostilbene]", "cell viability": 98.1},
      {"smiles": "COc1ccc(-c2oc3c(CC=C(C)C)c(O)cc(O)c3c(=O)c2O[C@@H]2O[C@@H](C)[C@H](O)[C@@H](O)[C@H]2O)cc1", "note": "[Baohuoside I]", "cell viability": 90.4}
    ]}
  ]
}
